Here are results for eight molecules from PubChem BioAssay (NCI).

Among the test systems are SK-MEL-2 melanoma; EKVX NSCLC; SN12C renal; TK-10 renal; ACHN renal; CAKI-1 renal; A498 renal; CCRF-CEM leukemia; MOLT-4 leukemia; SR leukemia; RPMI-8226 leukemia; OVCAR-8 ovarian; OVCAR-5 ovarian; SK-OV-3 ovarian; IGROV1 ovarian; OVCAR-3 ovarian; HS 578T breast; NCI/ADR-RES ovarian; OVCAR-4 ovarian; UO-31 renal.
Common to all, as to assay: NCI-60 one-dose screen, 48 h (100 = growth as untreated, 0 = no growth, -100 = all killed)
Common to all, as to details: 10 µM unless noted

SMILES strings stand for the structures. About 83,000 compounds went through this panel and 20% of them were active in at least one assay; those are over-represented in the sample as a whole.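 48-hour exposure, single concentration, 96-well plates; percent growth endpoint where 0 means no net growth. Active: below 10.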 A number with no mark means an inactive call. Active and inactive are the calls of the source.

Consider `C/C(=N\O)c1ccc(NC(=O)CSc2nnc(-c3cc(-c4ccc(S(C)(=O)=O)cc4)nc4ccccc34)n2-c2ccccc2)cc1`, for which the growth is 100% in the test with SK-MEL-2 melanoma; 84.7% in the test on EKVX NSCLC; 89.2% with SN12C renal; 107% with TK-10 renal; 90.8% in the test with ACHN renal; 73.8% with CAKI-1 renal. For the same molecule, the growth in the test on A498 renal is 53.1%; with CCRF-CEM leukemia it was 68.2%; in the test with MOLT-4 leukemia, 57.9%; in the test with SR leukemia, 62.4%; in the test on RPMI-8226 leukemia it was 48.2%; with OVCAR-8 ovarian it was 82.6%. For the same molecule, the growth in the test with OVCAR-5 ovarian was 97.3%; in the test with SK-OV-3 ovarian, 115%; with IGROV1 ovarian, 80.9%; in the test on OVCAR-3 ovarian, 102%; in the test with HS 578T breast, 73.4%; with NCI/ADR-RES ovarian, 96.8%.

Turning to `COc1ccc(N2CCN(C(=O)c3sc4nc(C)c(Br)c(C)c4c3N)CC2)cc1`, the growth in the test on SK-MEL-2 melanoma is 85.1%; in the test on EKVX NSCLC it was 79.9%; in the test on SN12C renal it was 95.9%; in the test with TK-10 renal it was 115%; in the test on ACHN renal, 92.6%; in the test on CAKI-1 renal it was 82.6%. Also, the growth is 103% in the test with A498 renal; 97.8% in the test with CCRF-CEM leukemia; 93% in the test with MOLT-4 leukemia; 97.4% in the test on SR leukemia; 98.5% with RPMI-8226 leukemia; 97.6% with OVCAR-8 ovarian. Also, the growth in the test with OVCAR-5 ovarian is 90.5%; in the test on OVCAR-4 ovarian it was 90.6%; in the test with SK-OV-3 ovarian, 90.1%; in the test on IGROV1 ovarian it was 91.2%; in the test with OVCAR-3 ovarian, 98.3%; in the test on HS 578T breast, 92.8%. For the same molecule, the growth in the test with NCI/ADR-RES ovarian is 101%.

Regarding `CCN1C(=O)N(CC)C2C1N=C(SCc1ccc(Cl)cc1)N2/N=C/C=C/c1ccccc1OC` (stereo not drawn), the growth was 57.7% with SK-MEL-2 melanoma; 62.5% in the test on EKVX NSCLC; 77.8% in the test with SN12C renal; 96.4% with TK-10 renal; 61.5% with ACHN renal; 42.2% with CAKI-1 renal. Further, the growth is 54.6% in the test on A498 renal; 46.4% with CCRF-CEM leukemia; 55.3% in the test on MOLT-4 leukemia; 18.4% in the test with SR leukemia; 11.2% in the test on RPMI-8226 leukemia; 56.8% with OVCAR-8 ovarian. The growth with OVCAR-5 ovarian was 98.6%; in the test on OVCAR-4 ovarian, 69.9%; with SK-OV-3 ovarian, 70.4%; in the test with IGROV1 ovarian it was 78.6%; in the test with OVCAR-3 ovarian it was 50.6%; in the test with HS 578T breast it was 57.3%. Besides, the growth with NCI/ADR-RES ovarian is 26.4%.

For the molecule `COc1ccc(/C=C2\COc3ccc(O)cc3C2=O)cc1`, the growth was 109% in the test on SK-MEL-2 melanoma; 105% in the test on EKVX NSCLC; 92.5% in the test with SN12C renal; 104% in the test with TK-10 renal; 98.9% in the test with ACHN renal; 89.4% in the test with CAKI-1 renal. For the same molecule, the growth in the test with A498 renal is 110%; with CCRF-CEM leukemia it was 3.13% (active); in the test on MOLT-4 leukemia, 74.5%; in the test with SR leukemia it was 15.8%; in the test with RPMI-8226 leukemia, -0.495% (active); with OVCAR-5 ovarian it was 102%. The growth in the test with OVCAR-4 ovarian was 104%; in the test on SK-OV-3 ovarian it was 128%; in the test on IGROV1 ovarian, 99.6%; in the test with OVCAR-3 ovarian, 114%; with HS 578T breast, 104%; with NCI/ADR-RES ovarian, 98.5%.

As to `COc1cc(-c2nc3cc(Cl)c(Cl)cc3[nH]2)ccc1OCC(=O)N=Nc1c(O)[nH]c2ccc(Cl)cc12`, the growth was -27.3% (active) with SK-MEL-2 melanoma; 45.7% in the test on EKVX NSCLC; 0.477% (active) in the test on SN12C renal; 36.5% in the test with TK-10 renal; 29.2% with ACHN renal; 15.2% in the test on CAKI-1 renal. In addition, the growth is 20.1% in the test with A498 renal; -31.3% (active) with CCRF-CEM leukemia; -27.8% (active) in the test on MOLT-4 leukemia; -30.7% (active) in the test on SR leukemia; 10.4% with RPMI-8226 leukemia; 2.5% (active) with OVCAR-8 ovarian. Moreover, the growth with OVCAR-5 ovarian is 26.8%; in the test with OVCAR-4 ovarian, 12.2%; in the test with SK-OV-3 ovarian it was -5.3% (active); with IGROV1 ovarian, -0.308% (active); with OVCAR-3 ovarian it was -94.3% (active); in the test on HS 578T breast it was -14% (active). Moreover, in the test on NCI/ADR-RES ovarian, the growth was 88.2%.

On to `COc1ccc(-c2nc(/C=C3\C(=O)N(C)c4ccccc43)c3ccccn23)cc1`, for which the growth in the test with SK-MEL-2 melanoma is 83.7%; with EKVX NSCLC, 113%; with SN12C renal, 82.3%; in the test with TK-10 renal, 60.1%; in the test on ACHN renal it was 64.5%; with CAKI-1 renal it was 94.1%. Moreover, the growth in the test on A498 renal was 103%; in the test with CCRF-CEM leukemia, 71.7%; with MOLT-4 leukemia, 95.7%; with SR leukemia, -7.02% (active); in the test on OVCAR-8 ovarian it was 58.6%; in the test with OVCAR-5 ovarian it was 85.5%. The growth with OVCAR-4 ovarian is 47.2%; in the test with SK-OV-3 ovarian, 66.8%; in the test with IGROV1 ovarian, 69.7%; in the test on OVCAR-3 ovarian, 94.3%; with HS 578T breast, 41.3%; in the test with NCI/ADR-RES ovarian, 77.6%.

In the case of `NC1(CO)COC(c2ccccc2)OC1` (stereo not drawn), the growth with SK-MEL-2 melanoma is 102%; with EKVX NSCLC, 118%; in the test with SN12C renal it was 104%; in the test on UO-31 renal, 87.6%; with TK-10 renal, 96.5%; in the test on ACHN renal, 96.3%. For the same molecule, the growth was 103% in the test on CAKI-1 renal; 107% with A498 renal; 89% with MOLT-4 leukemia; 83.5% in the test with SR leukemia; 108% in the test on RPMI-8226 leukemia; 103% in the test on OVCAR-8 ovarian. In addition, the growth in the test on OVCAR-5 ovarian was 94.9%; in the test with OVCAR-4 ovarian, 130%; with SK-OV-3 ovarian, 101%; in the test on IGROV1 ovarian, 104%; with OVCAR-3 ovarian it was 126%; with HS 578T breast, 106%. Further, in the test on NCI/ADR-RES ovarian, the growth was 113%.

Consider `OCCNCCNC(Cc1ccc(Cl)cc1)c1ccccc1` (stereo not drawn), for which the growth was 86.6% in the test on SK-MEL-2 melanoma; 88.5% in the test with EKVX NSCLC; 92% with SN12C renal; 80.8% with TK-10 renal; 95.9% with ACHN renal; 84.3% with CAKI-1 renal. Besides, the growth is 90.1% in the test with A498 renal; 85.4% in the test on CCRF-CEM leukemia; 86.4% with MOLT-4 leukemia; 88.5% in the test with SR leukemia; 81.3% with RPMI-8226 leukemia; 63.6% in the test on OVCAR-5 ovarian. The growth in the test on OVCAR-4 ovarian is 95.6%; in the test with SK-OV-3 ovarian, 81%; in the test with IGROV1 ovarian it was 87.3%; in the test on OVCAR-3 ovarian it was 94.5%; in the test on HS 578T breast, 91.5%; with NCI/ADR-RES ovarian, 92.2%.
